Results filed as inconclusive are left out. Calls of active or inactive are those of the source. The call rests on the fitted dose curve; in most records, active means well fitted inhibition curve with a large enough effect in the signal ratio in the repeat runs (not every such curve was filed as active); inconclusive means weak or mixed curves, or effect the other way; inactive means no such curve, though single readings can be large or run the other way; the % refers to the signal ratio.
The compounds below were run against Estrogen receptor beta (Homo sapiens) (UniProt Q92731) (assay: qHTS assay to identify small molecule antagonists of the estrogen receptor beta (ER-beta) signaling pathway (AID 1259378)). Details: ER-beta-UAS-bla HEK293T, beta-lactamase FRET ratio, 16 h; series mostly up to 92.4 µM.
Estrogen receptor beta (Homo sapiens), sequence (Q92731 whole entry, looked up): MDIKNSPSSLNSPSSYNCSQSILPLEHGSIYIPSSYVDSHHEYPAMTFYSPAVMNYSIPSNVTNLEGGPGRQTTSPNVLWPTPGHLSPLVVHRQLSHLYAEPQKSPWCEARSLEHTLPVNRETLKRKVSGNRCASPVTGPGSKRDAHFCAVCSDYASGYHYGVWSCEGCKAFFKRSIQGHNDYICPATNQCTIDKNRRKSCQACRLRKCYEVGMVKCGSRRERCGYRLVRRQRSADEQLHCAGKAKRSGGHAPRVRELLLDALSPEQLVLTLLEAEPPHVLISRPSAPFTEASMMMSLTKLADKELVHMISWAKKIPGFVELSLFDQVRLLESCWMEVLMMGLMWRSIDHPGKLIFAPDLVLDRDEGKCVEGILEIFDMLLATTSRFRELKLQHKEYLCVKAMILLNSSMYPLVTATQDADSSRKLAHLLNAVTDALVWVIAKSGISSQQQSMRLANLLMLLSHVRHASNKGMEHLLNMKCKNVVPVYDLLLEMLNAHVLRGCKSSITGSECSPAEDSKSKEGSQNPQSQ
Text: National Center for Advancing Translational Sciences [NCATS]
NIH Chemical Genomics Center [NCGC]
U.S. Environmental Protection Agency [EPA]
National Institutes of Environmental Health Sciences [NIEHS]
National Toxicology Program [NTP]
U.S. Food and Drug Administration [FDA]
Estrogen receptor (ER), a nuclear hormone receptor, plays an important role in development, metabolic homeostasis and reproduction. Two subtypes of ER, ER-alpha and ER-beta, have similar expression patterns with some uniqueness in both types. Endocrine disrupting chemicals (EDCs) and their interactions with steroid hormone receptors like ER causes disruption of normal endocrine function. To identify the compounds that inhibit ER signaling, an ER-beta-UAS-bla GripTite cell line (Life Technologies, Madison, WI, USA) containing a beta-lactamase reporter gene under the control of an UAS response element was used to screen Tox21 10K compound library.
Tox21 Assay Protocol Summary:
ER-beta-UAS-bla HEK293T cells were dispensed at 2,000 cells/4 uL of assay medium containing 2% charcoal stripped FBS per well into black wall/clear-bottom 1536-well plates using a Multidrop Combi (ThermoFisher Scientific, Waltham, MA) dispenser. After the assay plates were incubated at a 37C and 5% CO2 for 6 hr, 23 nL of compounds dissolved in DMSO, positive controls or DMSO only was transferred to the assay plate by a Pintool station (Kalypsys, San Diego, CA), followed by addition of 1 uL (1nM as final concentration) of 17-beta-estradiol (E2) in assay medium using a BioRAPTR FRD (Flying Reagent Dispenser, Aurora Discovery, San Diego, CA). The plates were incubated at 37C and 5% CO2 for 16 hr. Then 1 uL of LiveBLAzerTM B/G FRET substrate was added using a Flying Reagent Dispenser, the plates were incubated at room temperature for 2 hours, and fluorescence intensity was measured by an Envision plate reader (PerkinElmer, Shelton, CT).
With `Clc1cc2c(cc1Cl)Oc1cc(Cl)c(Cl)cc1O2` the activity, negative = inhibition was 4.24% [at 0.349 µM] (inactive). In the case of `CC(C)(C1CCC(O)CC1)C1CCC(O)CC1` (stereo not given), the outcome is reported as “inactive”. With `C#CC(C)(C)O` the outcome was “inactive”. For `CCNP(=S)(OC)O/C(C)=C/C(=O)OC(C)C` (stereo not given), the outcome was “inactive”. With `CCNc1nc(NCC)nc(SC)n1` the outcome was “inactive”. With `CCOC(=O)C(Cl)Cc1cc(-n2nc(C)n(C(F)F)c2=O)c(F)cc1Cl` (stereo not given) the outcome was “inactive”. For `C/C=C/CC#N`, the outcome was “inactive”. With `c1cncc([C@@H]2CCCCN2)c1` the outcome was “inactive”. `O=C(Cl)C(Cl)(Cl)Cl` was tested, and the outcome was “inactive”. For `CC(O)CCl` (stereo not given), the outcome was “inactive”. In the case of `O=C1CCCCC1Cl` (stereo not given), the outcome is reported as “inactive”. In the case of `C=C1C[C@@H]2[C@H](CC[C@]3(C)C(=O)CC[C@@H]23)[C@@]2(C)C=CC(=O)C=C12`, the outcome is reported as “inactive”. With `N#CN` the outcome was “inactive”. In the case of `CCC(C)C(C)(COC(N)=O)COC(N)=O` (stereo not given), the outcome is reported as “inactive”. With `CCN(CCO)CCn1c(Cc2ccccc2)nc2c1c(=O)n(C)c(=O)n2C` the outcome was “inactive”. `CC[C@H](O)C(C[C@H](C)N(C)C)(c1ccccc1)c1ccccc1` was tested, and the outcome was “inactive”. For `CC(Cc1ccccc1)NCCn1cnc2c1c(=O)n(C)c(=O)n2C` (stereo not given), the outcome was “inactive”. `C=C1CC[C@@]2(O)[C@H]3Cc4ccc(O)c5c4[C@@]2(CCN3CC2CC2)[C@H]1O5` was tested, and the outcome was “inactive”. For `ClCCCCCCCl`, the outcome was “inactive”. For `COP(=O)(OC)O/C(C)=C/C(=O)N(C)C`, the outcome was “inactive”. `CCCOC(=O)Cc1ccc(OCC(=O)N(CC)CC)c(OC)c1` was tested, and the outcome was “inactive”. In the case of `CC(=NC#N)N(C)Cc1ccc(Cl)nc1`, the outcome is reported as “inactive”. `CCC1(c2ccccc2)CCC(=O)NC1=O` (stereo not given) was tested, and the outcome was “inactive”. For `C1CN2CCC1CC2`, the outcome was “inactive”. `CC[C@@H](CO)NC(=O)[C@@H]1C=C2c3cccc4[nH]cc(c34)C[C@H]2N(C)C1` was tested, and the outcome was “inactive”. In the case of `CCOC1Oc2ccc(OS(C)(=O)=O)cc2C1(C)C` (stereo not given), the outcome is reported as “inactive”. `ClC(Cl)(Cl)Cl` was tested, and the outcome was “inactive”. For `C/C(=N\NC(=O)Nc1cc(F)cc(F)c1)c1ncccc1C(=O)O`, the outcome was “inactive”. `N[C@@H](Cc1ccc(Oc2cc(I)c(O)c(I)c2)c(I)c1)C(=O)O` was tested, and the outcome was “inactive”. For `O=C(NC(O)C(Cl)(Cl)Cl)NC(O)C(Cl)(Cl)Cl` (stereo not given), the outcome was “inactive”. For `Cn1c(N)nc2c3cccnc3ccc21`, the outcome was “inactive”. For `CCC(CC)(CNC(=O)CCCO)c1cccc(OC)c1`, the outcome was “inactive”. `CCOC(=O)c1ncn2c1CN(C)C(=O)c1c(I)cccc1-2` was tested, and the outcome was “inactive”. With `O=c1[nH]oc2c1CCNC2` the outcome was “inactive”. For `CN(CCO)CCO`, the outcome was “inactive”. `CC(C)(C)C(=O)C(Cl)Cl` was tested, and the outcome was “inactive”. With `O=C(Cl)OCc1ccccc1` the outcome was “inactive”. `O=C(Cl)CCl` was tested, and the outcome was “inactive”. For `BrCC1CO1` (stereo not given), the outcome was “inactive”. In the case of `CC(C)(O)C(Cl)(Cl)Cl`, the outcome is reported as “inactive”.

— PubChem BioAssay (Tox21)
On the % scale 0 is the no-effect control and ±100 the full control effect.
